PubChem BioAssay AID2613 (National Center for Advancing Translational Sciences (NCATS), 2010)
Results filed as inconclusive are left out. Activity calls are given as the source filed them. Calls come from the whole dose curve; as a rule, active = well fitted inhibition curve with a large enough effect; inconclusive = small, poorly fitted or top-dose-only effect; inactive = flat fitted curve, though single readings scatter.

Target: Lysosomal acid glucosylceramidase (Homo sapiens) (UniProt P04062)
Experiment: qHTS Assay for Inhibitors and Activators of N370S glucocerebrosidase as a Potential Chaperone Treatment of Gaucher Disease: Activity in N370S Spleen Homogenate Using a Red Fluorescent Substrate
Details: red fluorogenic substrate; series mostly up to 49.6 µM; activity change, negative = inhibition: at the top concentration
Description: NIH Chemical Genomics Center [NCGC]
NIH Molecular Libraries Probe Production Centers Network [MLPCN]
Assay Submitter (PI): Wei Zheng
Glucocerebrosidase (GC) catalyzes the hydrolysis of beta-glucocerebroside to glucose and ceramide in lysosomes. Mutations in the glucocerebrosidase gene result in Gaucher disease, an autosomal recessive lysosomal storage disorder. Many of the mutations encountered in patients with Gaucher disease are missense alterations that may cause misfolding, decreased stability and/or mistrafficking of this lysosomal protein. […] These inhibitors include iminosugar analogs and three non-iminosugar inhibitors identified from a previous HTS of 62,000 compounds with the wild type recombinant enzyme. However, the enhancement of enzyme activity by the chaperone action of an enzyme inhibitor must be balanced against the direct inhibition of the enzyme. An enzyme activator could also function as a chaperone by binding to the enzyme and helping to correct its misfolding and mistrafficking. While activators for GC have not yet been identified, they may have better therapeutic potential than inhibitors. Therefore the discovery and development of chemical activators may provide a new strategy for the chaperone therapy.
We have optimized a new assay using N370S mutant GC derived from the spleen of a Gaucher patient. […] In addition, the MLPCN compound library has expanded, which increases the chance of finding new and better probes.
This confirmation assay tests for compound activity in spleen homogenate from a patient homozygous for the N370S mutation using an alternate resorufin-based substrate.
NCGC Assay Protocol Summary:
This is a fluorogenic enzyme assay with resorufin-beta-D-glucopyranoside as the substrate and mutant N370S glucocerebrosidase from human spleen homogenate as the enzyme preparation. Upon the hydrolysis of this fluorogenic substrate, the resulting product, […] which can be detected by a standard fluorescence plate reader. Data were normalized to the controls for basal activity (without enzyme) and 100% activity (with enzyme). The AC50 values were determined from concentration-response data modeled with the standard Hill equation.
Assay buffer: 50 mM citric acid (titrated with potassium phosphate to pH 5.0), 100 mM potassium chloride, 10 mM sodium chloride, 1 mM magnesium chloride, 0.01% Tween-20.
1536-well assay protocol:
(1) Add 2 ul/well of spleen homogenate (27 ug final)
(2) Add 23 nL compounds in DMSO solution. The final titration was 0.5 nM to 58 uM.
(3) Add 2 ul of substrate (1 mM final)
(4) Incubate at 37C for 40 min.
(5) Add 2 ul stop solution (1M NaOH and 1M Glycine mixture, pH 10)
(6) Detect the assay plate in a ViewLux plate reader (PerkinElmer) with Ex=365 nm and Em=440nm.
Keywords: Glucocerebrosidase, beta-glucosidase, Gaucher Disease, pharmacological chaperone, chaperone therapy, high throughput screening, glucocerebrosidase inhibitor, MLSMR, MLSCN, NIH Roadmap, qHTS and NCGC

Chain of Lysosomal acid glucosylceramidase (Homo sapiens) (P04062 whole entry N409S): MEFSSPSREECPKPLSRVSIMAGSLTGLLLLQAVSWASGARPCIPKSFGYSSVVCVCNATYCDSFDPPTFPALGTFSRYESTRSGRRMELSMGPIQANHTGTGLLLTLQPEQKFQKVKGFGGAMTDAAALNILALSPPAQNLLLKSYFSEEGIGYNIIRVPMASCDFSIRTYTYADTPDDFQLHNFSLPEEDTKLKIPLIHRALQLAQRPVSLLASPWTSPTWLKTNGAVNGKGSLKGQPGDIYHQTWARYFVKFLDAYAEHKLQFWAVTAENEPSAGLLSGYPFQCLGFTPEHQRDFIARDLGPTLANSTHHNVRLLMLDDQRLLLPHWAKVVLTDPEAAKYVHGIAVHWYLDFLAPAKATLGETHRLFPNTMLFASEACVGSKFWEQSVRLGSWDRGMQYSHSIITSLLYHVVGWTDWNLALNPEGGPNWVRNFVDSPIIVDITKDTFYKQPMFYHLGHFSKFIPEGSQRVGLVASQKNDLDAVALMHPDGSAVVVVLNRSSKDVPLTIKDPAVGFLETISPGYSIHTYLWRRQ

| SMILES | activity change, negative = inhibition | Potency |
| --- | --- | --- |
| Cc1cc(C)n2ncc(C(=O)Nc3cccc(O)c3)c2n1 | -4.31% (inactive) | – |
| Cc1ccc(C)c(N2CCN(C(=O)CCC(=O)Nc3ccc4nc(N5CCOCC5)cc(C)c4c3)CC2)c1 | – | 15.8 µM (active) |
| O=C(/C=C/c1ccc(O)cc1)c1ccc(O)cc1O | – | 4.47 µM (active) |
| c1ccc2c(NCC3CCCO3)nc(N3CCOCC3)nc2c1 (centres undefined) | -5.75% (inactive) | – |
| COc1cccc(CN(C)c2nc(-c3cccs3)nc3ccccc23)c1 | – | 2.51 µM (active) |
| O=C(COc1ccccc1[N+](=O)[O-])Nc1ccc(Br)cc1 | 2.03% (inactive) | – |
| Cc1cc(C)cc(N(CC(=O)NC2CCC(C)CC2)S(=O)(=O)c2c(C)[nH]c(=O)[nH]c2=O)c1 (centres undefined) | – | 0.562 µM (active) |
| O=C(NCc1ccccc1)c1ccc(NS(=O)(=O)c2ccccc2)cc1 | -26.8% (inactive) | – |
| CCN(CC)c1ccc(C(=O)Nc2ccc3nc(N4CCOCC4)cc(C)c3c2)cc1 | – | 15.8 µM (active) |
| COc1cccc(NC(=O)CSc2nc3ccccc3c(=O)n2Cc2cccs2)c1 | -4.03% (inactive) | – |
| CCCNC(=O)COC(=O)c1ccccc1OCC(=O)Nc1ccc(Br)cc1 | -0.819% (inactive) | – |
| Cc1cc(Nc2cccc(Cl)c2)nc2ccc(NC(=O)C3CCC(C)CC3)cc12 (centres undefined) | -11.8% (inactive) | – |
| Cc1ccc(Cl)cc1NC(=O)c1ccccc1OCC(=O)Nc1ccc(Cl)cc1 | -9.04% (inactive) | – |
| Oc1ccccc1Nc1nc(NCC2CCCO2)c2ccccc2n1 (centres undefined) | -14.9% (inactive) | – |
| CCOc1ccc(N(CC(=O)NC2CCCCCC2)S(=O)(=O)c2c(C)[nH]c(=O)[nH]c2=O)cc1 | – | 2.82 µM (active) |
| COc1cc2c(cc1NC(=O)COC(=O)[C@@H](NC(=O)c1ccccc1)C(C)C)oc1ccccc12 | -5.59% (inactive) | – |
| CCCC1CCC(C(=O)Nc2ccc3nc(N4CCOCC4)cc(C)c3c2)CC1 (centres undefined) | – | 0.562 µM (active) |
| CCC(C)c1ccc(NC(=O)c2cnn3c(C(F)F)cc(C)nc23)cc1 (centres undefined) | 4.93% (inactive) | – |
| Cc1cc(C)n2ncc(C(=O)Nc3ccc(Cl)c(Cl)c3)c2n1 | 1.27% (inactive) | – |
| COc1ccccc1OCC(=O)Nc1oc(-c2ccccc2)c(-c2ccccc2)c1C#N | 1.85% (inactive) | – |
| O=C(CSc1nccc(-c2cccs2)n1)Nc1cccc(Cl)c1 | -1.32% (inactive) | – |
| COc1cccc(NC(=S)N(CCCN2CCOCC2)Cc2cn(C)c3ccccc23)c1 | – | 4.47 µM (active) |
| Cc1cc(N2CCC(C)CC2)nc2ccc(NC(=O)C3CCC(C)CC3)cc12 (centres undefined) | – | 11.2 µM (active) |
| COc1ccc(Nc2nc(-c3cccs3)nc3ccccc23)cc1 | – | 2.51 µM (active) |
